TDP1 cell CPT: qHTS for Inhibitors of human tyrosyl-DNA phosphodiesterase 1 (TDP1): qHTS in cells in presence of CPT; chicken DT40 Tdp1-/-;hTDP1 cells + 20 nM CPT, ATP luminescence, 48 h; AID 686979, 2013; 12% of 420,000 active; Potency, µM (top dose mostly 46.2 µM), most hits filed as inhibitors; also: nearly all actives have a fitted effect of over 55% in size
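Cell growth measured by CellTiter-Glo luminescence after a minimum 48 h, 37 C compound exposure with 20 nM CPT in Tdp1-knockout DT40 cells stably expressing hTDP1, seeded 400/well; qHTS titration format.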
HT1080 IDH1KD tx: qHTS for induction of synthetic lethality in tumor cells producing 2HG: qHTS for the HT-1080-IDH1KD cell line. HT-1080 IDH1 knockdown viability, ATP luminescence, 48 h. Potency, µM (titrated, usually from 46.1 µM), hits mostly cytotoxic. 2% of 360,000 active
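Viability of IDH1-knockdown HT-1080 fibrosarcoma cells was assessed by CellTiter-Glo after 48 h at 37 °C with titrated compound; concentration-effect curves were classified by fit quality and response size.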
12-LOX inh: Primary qHTS assay for inhibitors of human arachidonate 12S-lipoxygenase (ALOX12): Round 2; Polyunsaturated fatty acid lipoxygenase ALOX12 (Homo sapiens), P18054; Potency, µM (series often up to 108 µM), most hits filed as inhibitors; purified 12hLO, xylenol orange hydroperoxide absorbance; 1.1% of 580,000 active
Target sequence (P18054 whole entry, looked up): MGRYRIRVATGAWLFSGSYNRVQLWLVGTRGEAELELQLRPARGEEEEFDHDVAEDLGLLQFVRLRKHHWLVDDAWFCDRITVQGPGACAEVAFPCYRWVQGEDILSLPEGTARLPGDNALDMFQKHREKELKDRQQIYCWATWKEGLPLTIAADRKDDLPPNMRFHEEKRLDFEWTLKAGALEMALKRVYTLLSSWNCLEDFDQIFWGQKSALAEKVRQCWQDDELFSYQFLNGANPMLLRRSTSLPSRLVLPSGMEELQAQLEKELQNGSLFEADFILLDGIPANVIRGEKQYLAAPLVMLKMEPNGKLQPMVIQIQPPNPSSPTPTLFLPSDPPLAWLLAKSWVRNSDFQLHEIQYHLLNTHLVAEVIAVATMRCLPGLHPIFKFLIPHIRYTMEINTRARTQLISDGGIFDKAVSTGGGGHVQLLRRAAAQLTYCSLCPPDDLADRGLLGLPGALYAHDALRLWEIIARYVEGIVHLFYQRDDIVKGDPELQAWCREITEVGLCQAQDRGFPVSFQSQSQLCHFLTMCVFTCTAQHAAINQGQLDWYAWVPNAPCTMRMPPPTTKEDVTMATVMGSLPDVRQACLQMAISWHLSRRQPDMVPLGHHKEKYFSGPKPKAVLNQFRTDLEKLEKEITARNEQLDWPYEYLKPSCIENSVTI
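Purified human 12hLO (150 nM final) in 25 mM Hepes, 0.01% Triton X-100, pH 7.0 was preincubated 15 min at room temperature with compound. Then 40 uM arachidonic acid was added, 30 min. Hydroperoxide was read by Fe-XO absorbance ratio 573/405 nm.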
TDP1 cell noCPT: qHTS for Inhibitors of human tyrosyl-DNA phosphodiesterase 1 (TDP1): qHTS in cells in absence of CPT; DT40 Tdp1-/- hTDP1 cells, no CPT, ATP luminescence, 48 h; 15% of 420,000 active; Potency, µM (top dose mostly 46.2 µM), hits mostly inhibitors; also: nearly all actives have a fitted effect of over 55% in size
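Growth of hTDP1-complemented DT40 Tdp1-knockout cells is measured by ATP luminescence after at least 48 hr compound exposure at 37 °C, with DMSO substituting for the 20 nM CPT used in the parallel screen.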
IL-1B inflam inh: qHTS for Inhibitors of Inflammasome Signaling: IL-1-beta AlphaLISA Primary Screen; THP-1 LPS/ATP IL-1B secretion, AlphaLISA, 16 h; stronger effect = lower value; activity change, % at 57.5 µM; 4.7% of 360,000 active; AID 743279, 2014; in the data active = activity change below about -50%; inconclusive = mostly about -30% to -49%
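Secreted IL-1B measured by AlphaLISA bead assay after 16 h compound exposure of THP-1 cells; compounds (final up to 57.5 uM) added 1 h before LPS (250 ng/mL) and ATP (1.25 mM) stimulation; lower signal means less secretion.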
HT1080NT lethal: qHTS for induction of synthetic lethality in tumor cells producing 2HG: qHTS for the HT-1080-NT fibrosarcoma cell line; Potency, µM (highest dose often 46.1 µM), hits mostly cytotoxic; HT-1080-NT fibrosarcoma viability, CellTiter-Glo ATP luminescence, 48 h; 1.6% of 360,000 active;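 also: NT is the 2HG producing partner of a matched IDH1 knockdown line; nearly all actives have a fitted effect of over 55% in size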
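Compounds were tested in concentration-response format on HT-1080-NT cells for 48 hours at 37 degrees C. Cell viability came from CellTiter-Glo luminescence; curves were classified by r2, response magnitude and activity.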
Hits are given with their value; - = inactive; ? = inconclusive; . = no result shown; [ ] = remark or other dose. Shown is part of a subset that was picked to be rich in hits. Unless noted, calls follow the shape of the dose curve; as a rule, active = well fitted curve in the direction sought with a large enough effect; inconclusive = small, poorly fitted or top-dose-only effect, or another doubt; inactive = no such curve, though single readings can be large; an effect the other way counts as inactive or inconclusive.

SMILES | TDP1 cell CPT | HT1080 IDH1KD tx | 12-LOX inh | TDP1 cell noCPT | IL-1B inflam inh | HT1080NT lethal
CCN(CC)CCC(=O)N1c2ccccc2Sc2ccc(NC(=O)OC)cc21 | - | - | 28.2µM | - | -79.1 | -
COc1ccc(C(=O)N(Cc2ccccc2)Cc2cc3cc4c(cc3[nH]c2=O)OCCO4)cc1 | 11.2µM | - | - | 11.2µM | - | ?
Cc1ccccc1OCCCCCn1ccnc1 | 21µM | - | - | 16µM | ? | -
Cc1cc(C)c(C#N)c(SCCS(=O)(=O)c2ccc(Cl)cc2)n1 | ? | - | - | ? | -76 | -
CC(Sc1nnc(Cc2cccs2)n1C1CCCCC1)C(=O)NCc1ccco1 (stereo unspecified) | 14.6µM | - | - | 14.6µM | - | -
Cc1ccc(C(=O)Nc2ccc3nc(N4CCCCC4)cc(C)c3c2)cc1F | ? | . | - | 23µM | . | .
Cc1ccc(CS(=O)Cc2c(F)cccc2Cl)cc1 (stereo unspecified) | . | . | - | . | . | .
Cc1ccc(-n2nc3c(N4CCC(C(=O)N5CCN(C)CC5)CC4)nnc(C)c3c2C)cc1 | - | - | - | - | - | -
NS(=O)(=O)c1ccc(CNC(=O)c2cc(-c3cccs3)nc3ccccc23)cc1 | ? | - | ? | ? | - | -
COc1ccccc1NC(=O)Nc1nc(C(N)C(C)C)cs1 (stereo unspecified) | ? | ? | - | 20.6µM | - | ?
Cc1ccc(/C=C/c2onc(C)c2S(=O)(=O)N2CCC(C(=O)Nc3ccc(C)c(N(C)C)c3)CC2)cc1 | 8.2µM | . | - | 9.2µM | . | .
Fc1ccc(OCc2nnc(-c3ccc(Br)o3)o2)cc1 | . | . | - | . | . | .
Cc1ccc2c(COC(=O)c3cc(S(=O)(=O)N(C)C)ccc3N3CCOCC3)cc(=O)oc2c1 | . | . | - | . | . | .
O=c1oc2ccccc2c(NC2CCCC2)c1NS(=O)(=O)c1cccs1 | . | . | - | . | . | .
COc1ccc(C(NC(=O)CNc2ccccc2C(=O)NC2CC2)C2CC2)cc1 (stereo unspecified) | . | . | - | . | . | .
N#CC(C#N)=C1C=CC=CN1/C(=C\c1ccco1)C(=O)c1ccc(Cl)cc1 | 0.581µM | ? | ? | 0.92µM | -100.7 | ?
Cc1cccc(NC(=O)Cn2c(C)cc3ccccc32)c1C | . | . | - | . | . | .
CCOC(=O)c1[nH]c(C)c(C(=O)N2CCc3c([nH]c4ccccc34)C2c2ccccn2)c1C (stereo unspecified) | 16µM | - | - | ? | -52 | -
CCC(C)NC(=O)c1ccc(Cl)cc1-n1cnnn1 (stereo unspecified) | . | . | - | . | . | .
O=C(NCc1cccnc1)C1CCN(S(=O)(=O)c2cc(Cl)ccc2Cl)CC1 | 7.31µM | - | - | ? | - | -
CCCNCC(=O)Nc1cccc(S(=O)(=O)NC2=NCCCCC2)c1 | - | - | - | - | - | -
Nc1cccnc1S(=O)(=O)c1ccccc1 | - | - | - | - | - | -
CCOC(=O)c1c(NC(=O)CN2C(=O)NC(C)(c3ccc(Cl)cc3)C2=O)sc(C(=O)NC)c1C (stereo unspecified) | 23.1µM | - | - | 11.6µM | - | -
CC(C)(C)C(=O)N[C@H]1C[C@@H](Cc2cc(CN3CCN(c4ccccc4)CC3)on2)C1(C)C | . | . | - | . | . | .
Cn1cnc2cc(NCc3ccc(Cl)cc3)ccc21 | ? | - | - | ? | - | -
SMILES | TDP1 cell CPT | HT1080 IDH1KD tx | 12-LOX inh | TDP1 cell noCPT | IL-1B inflam inh | HT1080NT lethal
CCOCCOC(=O)C1=C(C)NC2=C(C(=O)CC(c3cccs3)C2)C1c1ccsc1 (stereo unspecified) | ? | - | - | ? | - | ?
O=C1c2ccccc2C(=O)C1Cc1cccc2ccccc12 | 14.1µM | - | - | - | - | ?
COc1nc(N)c(C#N)c(-c2ccc(N(C)CCC#N)cc2)c1C#N | 18.4µM | - | ? | 7.31µM | ? | -
CCCc1cc(=O)[nH]c(Nc2nc(C)c3ccccc3n2)n1 | . | . | - | . | . | .
Cc1noc(C)c1-c1cc2c(cc(C)n2CCN(C)C)c(-c2ccccc2O)n1 | . | . | 79µM | . | . | .
COc1ccc(NC(=O)[C@@H]2Cc3ccccc3CN2C(=O)OC(C)(C)C)cc1 | . | . | - | . | . | .
COCCN1CCN(C(=O)c2cnn(-c3ncc4c(n3)-c3ccc(OC)cc3CC4)c2C2CC2)CC1 | -[9.04 µM] | . | - | - | . | .
CCc1ccccc1NC(=O)CSc1nnc2ccc3ccccc3n12 | ? | . | - | ? | . | .
CCN(CC)C(=O)c1ccc2c(=O)n(Cc3cccc(Br)c3)c(=S)[nH]c2c1 | 23µM | - | - | 15µM | - | -
